Assay outcomes as filed in PubChem.
Wnt bcat act – Wnt/beta-catenin pathway activators, primary screen, cell-based, plate reader, single point | Wnt/beta-catenin reporter cell assay, activator | activation, % at 9.35 µM | 300,000 compounds, 1.2% hits | AID 743398, 2014; in the data active = activation above about 30%, passing the limit was not always enough; inconclusive = no clear call, values can overlap the other calls
esBAF inh – Bmi1 luciferase reporter increase in mESCs, primary screen, esBAF inhibitor project, mouse ES cells, Bmi1 luciferase knock-in, single point; 24 h; 100% = twice the neutral-well signal; reporter increase, % at 12.5 µM; 350,000 compounds, 2% hits; AID 602393, 2012; in the data active = activation above about 40%; inconclusive = no clear call, values can overlap the other calls;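 note: a rise in the Bmi1 reporter signal indicates esBAF inhibition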
TRPM1 prom inh – inhibitors of MITF-dependent TRPM1 promoter reporter, primary screen, cell-based, SK-MEL-5, single point, luciferase. SK-MEL-5 TRPM1 promoter luciferase, 24 h. inhibition, % at 12.5 µM. 330,000 compounds, 0.83% hits;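 active = mean inhibition across replicates of 60% or more, whatever share of single replicates reaches that level; inconclusive = some that reach 60%, reason not given; inactive = mean inhibition across replicates below 60%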
EBV LMP1 NFkB – EBV LMP1-driven NF-kappaB luciferase reporter inhibitors, primary screen, cell-based, luminescence, single point | LMP1-induced NF-kappaB luciferase reporter cells | inhibition, % at 12.5 µM | 350,000 compounds, 0.69% hits; in the data active = inhibition above about 41%; inconclusive = no clear call, values can overlap the other calls
Statin myotox sup – suppressors of statin myotoxicity in C2C12 myotubes, primary screen, cell-based, single point, plate reader; 330,000 compounds, 0.78% hits; rescue of ATP level, % at 7.49 µM; AID 602340, 2012; C2C12 myotubes + simvastatin, ATP luminescence, 48 h; scaled: DMSO 0, geranylgeraniol control 100;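 active = mean ATP rescue above about 67%, or every replicate alone reaching that limit, limit read from the data, passing the limit was not always enough; inconclusive = no clear call, values can overlap the other calls; inactive = mean under the limit and some replicate under it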;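 note: myotubes were challenged with 10 µM simvastatin during compound exposure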
MITF TRPM1 HTS – activators of MITF-driven TRPM1 promoter reporter, primary screen, cell-based, SK-MEL-5, luciferase, single point; SK-MEL-5 TRPM1-promoter luciferase, 24 h; % of positive control, neutral wells = 0; activation, % at 12.5 µM; 300,000 compounds, 0.75% hits; AID 588334, 2011;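 active = mean activation of at least 80% with every replicate also reaching 80%; inconclusive = mean reaches 80% but some replicate falls short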
Numbers stand for hits; - = inactive; ? = inconclusive; . = not tested or not shown; ! = a repeat was not active. Compounds with a hit are over-represented: about 4% of the library has one in this group of screens.

SMILES	Wnt bcat act	esBAF inh	TRPM1 prom inh	EBV LMP1 NFkB	Statin myotox sup	MITF TRPM1 HTS
COc1cc(CC(NC(C)=O)C(=O)NC2CCN(C(=O)Nc3ccccc3C)CC2)cc(OC)c1 (stereo not given)	-	-	-	-	-	-
CNc1cncc(-c2cnn(CC(C)C)c2)n1	-	43.3	.	.	-	.
O=C(C[C@H]1CC[C@@H]2[C@H](COC[C@@H](O)CN2Cc2cc(F)ccc2F)O1)N1CCc2ccccc2C1	.	-	.	.	-	.
O=C(OCc1c(-c2ccccc2)ncc2ccccc12)N1CCOCC1	37	57	-	-	-	101
Cc1ccc(Cn2c(SCC(C)C)nc3c2c(=O)[nH]c(=O)n3C)cc1	.	.	-	-	.	-
Cc1nnc(NC(=O)c2oc3ccccc3c2C)s1	-	.	-	-	.	-
COc1cccc(C2C3(C#N)C(N)=NC(OC)(OC)C23C#N)c1 (stereo not given)	.	-	-	-	-	-
N=c1n(CC(=O)c2ccc(Br)cc2)c2ccccc2n1Cc1ccccc1	-	-	90	-	-	-
CCCCC(CC)C(=O)NCCc1ccc(S(N)(=O)=O)cc1 (stereo not given)	.	-	-	-	-	-
COc1ccc2c(=O)c(N3C(=O)c4ccccc4C3=O)c(C)oc2c1	-	-	-	-	-	-
Cc1noc(C)c1NC(=O)N(C)C[C@H]1Oc2c(NC(=O)Nc3ccc4c(c3)OCO4)cccc2C(=O)N([C@H](C)CO)C[C@@H]1C	-	-	-	-	83!	-
O=C(C[C@H]1CC[C@H]2[C@@H](COC[C@@H](O)CN2C(=O)c2cc(Cl)cc(Cl)c2)O1)N1CCc2ccccc2C1	.	-	.	.	81	.
Cn1c(SCc2ccccc2F)nnc1-c1ccccn1	56.0	-	-	-	-	-
CC(C)NC(=O)Nc1ccc2c(c1)C(=O)N([C@@H](C)CO)C[C@H](C)[C@H](CN(C)S(=O)(=O)c1ccccc1)OCCCC[C@@H](C)O2	.	-	.	.	.	.
O=C(Cn1cc(SCc2cccc(Cl)c2)c2ccccc21)N1CCOCC1	.	62	-	-	-	-
COc1ccc(OCCCSc2ncccn2)cc1	.	56.8	-	-	-	112.9
COc1ccc(CC(N)c2csc(Nc3ccc(C(C)=O)cc3)n2)cc1 (stereo not given)	-	-	.	.	-	.
N#Cc1cc2c(nc1SCC1COc3ccccc3O1)CCC2 (stereo not given)	.	.	-	-	.	111
CCCCn1c(=N)n(CC(=O)O)c2ccccc21	-	.	-	-	.	-
O=C(OCC(=O)N1CCc2ccccc2C1)c1c(F)cccc1Cl	54.9	-	-	-	-	114.8
Cc1cccc(CN2CCCC(C(=O)Nc3ccccc3Oc3cccnc3)C2)c1 (stereo not given)	-	-	-	-	-	-
Cc1nc(Nc2nc3ccccc3o2)nc(C)c1C(=O)Nc1ccc(F)cc1	43.2	.	-	-	.	-
O=c1oc2ccccc2c(Nc2ccc(O)cc2)c1[N+](=O)[O-]	.	-	-	-	133	-
O=C(Nc1ccc(F)c(F)c1)NC1CCCCC1	-	65.9	-	-	-	-
CCn1c(SCc2nc(N)nc(N3CCCCC3)n2)nc2c1c(=O)n(C)c(=O)n2C	.	.	-	-	.	-
SMILES	Wnt bcat act	esBAF inh	TRPM1 prom inh	EBV LMP1 NFkB	Statin myotox sup	MITF TRPM1 HTS
O=C(CCOc1ccccc1)N1CCN(S(=O)(=O)c2cccs2)CC1	.	-	-	-	78	-
COc1cccc(OCCSc2nc(N)cc(N)n2)c1	.	54.5	-	-	-	.
O=c1ccc(-c2nc3ccccc3n2Cc2ccccc2Cl)c[nH]1	-	-	-	-	-	-
CC[n+]1c(C=C2C=C(C)OC(C)=C2)sc2ccccc21	-	-	74	-	-	-
CC(C)C1CC(=O)NC(SCC(=O)Nc2ccc(Br)cc2)=C1C#N (stereo not given)	-	99	-	-	-	-
CCN=C1NC(c2cccc(Cl)c2)C(C(=O)OC)=C(C)N1Cc1ccc(C(F)(F)F)cc1 (stereo not given)	-	.	.	.	.	.
COc1ccc(C(=O)NCc2ccc(-c3nc4ccccc4s3)cc2)cc1	.	69.5	-	-	-	-
NC(=O)NC(=O)COC(=O)CN1C(=O)C2CCCCC2C1=O (stereo not given)	-	.	-	-	.	-
CCCCCNC(=O)C(c1ccncc1)n1c(=O)c(-c2cc3ccccc3[nH]2)nc2ccccc21 (stereo not given)	-	.	.	.	.	.
CC1CCCN(CCCNC(=O)C2CC(=O)N(c3ccc(F)c(Cl)c3)C2)C1 (stereo not given)	.	-	-	-	-	-
CCn1ncc(CN2CCC(C(=O)Nc3cccc(-c4cccc(F)c4)c3)CC2)c1C	-	-	-	-	-	-
CN(C)CCNC(=O)/C(=C/c1ccc(-c2ccc(Cl)cc2)o1)NC(=O)c1ccccc1	.	.	66	-	.	-
O=C(CCc1nnc(CCCc2ccccc2)o1)NCCc1ccco1	-	.	-	-	.	-
CC(C)c1ccc(NC(=O)CNC(=O)Cn2cnc3ccccc3c2=O)cc1	-	.	-	-	.	-
CN(C(=O)OC(C)(C)C)c1ccc(-c2nc3ccccc3s2)cc1	-	-	94	81	-	-
C[C@@H]1CN([C@@H](C)CO)C(=O)c2cc(NC(=O)Nc3ccc4c(c3)OCO4)ccc2O[C@@H](C)CCCCO[C@H]1CN(C)Cc1ccncc1	.	57	.	.	.	.
CCOc1ccc(C(=O)Oc2cc(C)[nH]c(=O)c2[N+](=O)[O-])cc1	-	-	-	-	127	-
C[C@H](CO)N1C[C@H](C)[C@@H](CN(C)CC2CCCCC2)OCCCC[C@H](C)Oc2ccc(NC(=O)Nc3ccc4c(c3)OCO4)cc2C1=O	.	-	.	.	70	.
O=C(NC1CCCCCC1)c1ccc2c(=O)n3c(nc2c1)CCCCC3	.	-	-	-	-	91.9
COc1ccc(CN(C)C[C@@H]2OCCCC[C@H](C)Oc3ccc(NC(=O)Nc4ccc5c(c4)OCO5)cc3C(=O)N([C@@H](C)CO)C[C@H]2C)cc1	.	-	.	.	.	.
Cc1cccc(NC(=O)COc2ccc3oc4c(c3c2)CCCC4)n1	-	-	-	-	134	-
COc1ccc(N2C(=O)c3cccc4cccc(c34)C2=O)cc1	-	-	-	-	-	-
O=C1/C(=C\c2ccccc2)CCc2c1[nH]c1ccccc21	39	-	-	-	-	-
CC(C)CC(=O)C1CCCN(C(=O)c2ccc3oc(Cc4ccccc4)nc3c2)C1 (stereo not given)	-	-	-	-	-	-
COc1ccccc1C1CC(=O)NC(SCC(=O)Nc2ccccc2)=C1C#N (stereo not given)	-	-	-	-	.	-
O=C(NC1CCCC1)C(c1ccsc1)N(Cc1ccccc1)C(=O)Cc1cccs1 (stereo not given)	.	-	-	-	-	-
CC(C)(C)OC(=O)N1CCN(C(=O)Nc2ccc3c(c2)OCCO3)CC1	-	47.8	-	-	-	-
